AMPAR-TARP mod – modulators of GluA2-stargazin AMPA receptor complexes, primary screen, cell-based, membrane potential dye; HEK293 GluA2+stargazin, membrane potential dye (FDSS), glutamate EC50; hits were called plate by plate, in both directions; Voltage-dependent calcium channel gamma-2 subunit (Mus musculus) + Glutamate receptor 2 …; 40,000 compounds, 3.5% hits; calls only at 30 µM;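 active means any of four per-well response measures lying three or more SD from its plate-wide compound average, in either direction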
Target sequence (O88602 whole entry, looked up): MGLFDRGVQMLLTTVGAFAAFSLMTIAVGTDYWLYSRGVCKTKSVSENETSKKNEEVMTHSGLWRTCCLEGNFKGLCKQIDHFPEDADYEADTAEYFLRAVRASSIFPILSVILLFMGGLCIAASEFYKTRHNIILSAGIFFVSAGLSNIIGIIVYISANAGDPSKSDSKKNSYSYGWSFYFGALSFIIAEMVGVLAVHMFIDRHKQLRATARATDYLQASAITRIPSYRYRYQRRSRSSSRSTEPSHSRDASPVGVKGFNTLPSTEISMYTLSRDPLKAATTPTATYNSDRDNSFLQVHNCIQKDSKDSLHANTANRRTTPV
Target sequence (P19491 whole entry, looked up): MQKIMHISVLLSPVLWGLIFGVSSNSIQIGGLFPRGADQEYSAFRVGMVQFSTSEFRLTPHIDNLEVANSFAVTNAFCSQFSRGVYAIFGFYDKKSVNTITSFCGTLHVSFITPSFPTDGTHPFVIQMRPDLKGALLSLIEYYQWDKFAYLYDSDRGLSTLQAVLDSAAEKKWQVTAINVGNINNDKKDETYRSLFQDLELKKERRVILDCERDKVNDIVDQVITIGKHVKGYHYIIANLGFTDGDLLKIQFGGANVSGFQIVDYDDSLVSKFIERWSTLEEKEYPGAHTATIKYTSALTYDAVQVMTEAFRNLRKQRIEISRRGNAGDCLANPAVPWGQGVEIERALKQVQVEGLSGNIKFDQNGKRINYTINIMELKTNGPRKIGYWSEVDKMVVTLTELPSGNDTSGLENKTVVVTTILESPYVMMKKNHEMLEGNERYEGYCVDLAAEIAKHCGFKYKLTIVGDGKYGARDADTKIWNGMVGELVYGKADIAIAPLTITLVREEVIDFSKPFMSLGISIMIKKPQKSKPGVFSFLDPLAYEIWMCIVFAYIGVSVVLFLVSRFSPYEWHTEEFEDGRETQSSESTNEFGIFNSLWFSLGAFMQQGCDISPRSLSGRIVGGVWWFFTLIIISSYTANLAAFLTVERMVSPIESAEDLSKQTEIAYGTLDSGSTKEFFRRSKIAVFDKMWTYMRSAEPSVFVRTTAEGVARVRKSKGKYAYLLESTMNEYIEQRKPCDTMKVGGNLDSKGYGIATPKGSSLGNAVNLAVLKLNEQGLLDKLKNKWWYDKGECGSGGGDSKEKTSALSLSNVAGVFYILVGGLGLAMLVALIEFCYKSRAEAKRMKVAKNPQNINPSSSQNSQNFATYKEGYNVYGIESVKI
GIRK2 act – activators of NPY4-receptor-primed GIRK2 channels, summary, cell-based, HEK293, thallium flux; G protein-activated inward rectifier potassium channel 2 (Homo sapiens), P48051; HEK293 GIRK2/NPY4 cells, thallium flux fluorescence; activation (% efficacy), % for hits at 37.5 µM; 34,000 tested, under 10 active; AID 1259324, 2017;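 active means primary screen hit, no activity in plain HEK293 cells, and in GIRK2-only cells above 5% efficacy rising with concentration; inactive means the rest, including fluorescent compounds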;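 further: efficacy is normalized control-subtracted fluorescence 15 s after thallium addition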
* = called active by the depositor; i = inactive; . = no result given; + = active, no number. Only a selection was taken, and hits are over-represented in it overall.

SMILES	AMPAR-TARP mod	GIRK2 act
O=C(Cc1cc(-c2ccc3c(c2)OCO3)on1)NCCc1ccccc1	i	i
O=C(CSc1ccc([N+](=O)[O-])cc1[N+](=O)[O-])Nc1cccc(C(F)(F)F)c1	+	.
CN(C)S(=O)(=O)N1CCN(c2ccc(Nc3ccncc3)nn2)CC1	i	i
COc1ccc(S(=O)(=O)N2CCN(Cc3nnnn3-c3ccc(C)cc3)CC2)cc1C	+	i
COCCN1CCC(CNC(=O)C(=O)NCc2cccs2)CC1	+	i
CC1CCCN(C(=O)C(=O)c2cn(CC(=O)N3CCOCC3)c3ccccc23)C1 (stereo not given)	i	.
O=C1c2cc(NC(=O)C3(c4cccs4)CCCC3)ccc2OCCC2CCCCN12 (stereo not given)	+	i
O=c1ccc(-c2cccnc2)nn1CCNS(=O)(=O)c1ccc(OC(F)(F)F)cc1	.	i
O=C(/C=C/c1ccco1)NCC1CCN(Cc2ccsc2)CC1	.	i
Cc1nnc(NC(=O)CCc2csc(NS(=O)(=O)c3ccccc3)n2)s1	+	i
O=C(CSc1nccn(-c2ccc(F)cc2)c1=O)Nc1ccc(F)cc1	i	.
O=C(NCc1cccs1)NCC1CCN(C(=O)c2cc3ccccc3o2)CC1	i	i
Cc1nc(NCC2CCCO2)nc(Nc2ccc(F)cc2)c1[N+](=O)[O-] (stereo not given)	i	i
CC(C)(C)N1CC(c2nc3ccccc3n2Cc2c(F)cccc2Cl)CC1=O (stereo not given)	+	.
O=c1nc(SCc2ccc(Br)cc2)c2c(n1CC1CCCO1)CCCC2 (stereo not given)	+	i
Cc1ccc(Cl)cc1Nc1nc2c(c(=O)n(C)c(=O)n2C)n1CC(=O)O	i	i
NCC1CCN(C(=O)/C=C/c2ccco2)CC1	i	i
O=C1OC2CC1N(C(=O)Cn1c(=O)oc3ccccc31)C2 (stereo not given)	i	i
O=S(=O)(NCCC(O)c1cccs1)c1ccc(OC(F)(F)F)cc1 (stereo not given)	+	i
Cc1cc(C)cc(-n2ccnc(SCC(=O)Nc3c(C)cc(C)cc3C)c2=O)c1	+	.
Cc1cccc(Nc2ccc(N3CCN(C(=O)c4c(F)cccc4F)CC3)nn2)n1	.	i
COc1ccc(S(=O)(=O)Nc2ccc3c(c2)N(C(=O)C(C)(C)C)CC3)c(C)c1	i	i
O=C(Nc1cccc(N2CCCC2=O)c1)c1ccc2c(c1)OCO2	i	.
Cc1nc(C)c(C(=O)N2CCN(c3ccc(N(C)C)nn3)CC2)s1	+	i
CC(=O)Nc1ccc(S(=O)(=O)N2CCN(c3c(C)cccc3C)CC2)cc1	i	.
SMILES	AMPAR-TARP mod	GIRK2 act
COc1ccc(CC(=O)Nc2nc(-c3cc(Cl)sc3Cl)cs2)cc1	i	.
COc1cc([N+](=O)[O-])cc2sc(NC(=O)CCCS(=O)(=O)c3ccccc3)nc12	+	i
O=C(c1csc(Nc2ccc(OC(F)F)cc2)n1)N1CCCC1	+	i
COC(=O)c1sccc1S(=O)(=O)N(CC(=O)Nc1ccc(OC)cc1)c1ccccc1	i	i
O=C(NCC(O)(c1cccs1)C1CC1)C1c2ccccc2Oc2ccccc21 (stereo not given)	+	i
CCOc1ccc(N2C(=O)N(c3ccccc3OC)C3CS(=O)(=O)CC32)cc1 (stereo not given)	i	i
Fc1cccc(Cl)c1Cn1c(CN2CCCC2)nc2ccccc21	+	i
O=C(Nc1nc(-c2ccc(Cc3ccccc3)cc2)cs1)c1ccno1	i	i
c1ccc2c(N3CCOCC3)nnc(N3CCOCC3)c2c1	i	i
COc1ccc2cc(CNc3ccccc3)c(=O)n(CC(=O)Nc3cccc(Cl)c3C)c2c1	i	.
O=C(Nc1ccc(CC(=O)N2CCOCC2)cc1)c1ccc2c(c1)OCO2	i	i
COc1ccc(S(=O)(=O)CC(=O)N(Cc2ccccn2)c2nc3c(C)ccc(C)c3s2)cc1	i	.
CCOc1cn(-c2ccc(F)cc2)nc1C(=O)NCCOC	i	i
COC(=O)c1ccc2c(=O)n(Cc3ccc(C(=O)NCCCN4CCOCC4)cc3)c(=S)[nH]c2c1	+	i
CC(C)(C)OC(=O)N1CCC(CO)CC1	i	i
O=[N+]([O-])c1ccc(S(=O)(=O)Nc2ccc(N3CCCCS3(=O)=O)cc2)cc1	i	.
Cc1cn(C)nc1C(=O)N(CCN1CCOCC1)c1nc2c(C)ccc(C)c2s1	.	i
Cc1ccc(C)c(NC(=O)c2ccc(=O)n(Cc3ccccc3Cl)c2)c1	i	i
O=C(NCCc1cccc(Cl)c1)C1c2ccccc2Oc2ccccc21	i	.
CC(C)(C)N1CC(c2nc3ccccc3n2CCOc2ccccc2)CC1=O (stereo not given)	i	.
Cc1ccc(NC(=O)CN2CCN(c3nccn3C)CC2)cc1Cl	i	i
COc1cc(S(=O)(=O)NCCNc2cc(-n3cccn3)ncn2)c(C)cc1C	i	i
COc1cccc(OCCn2c(CN3CCCCC3)nc3ccccc32)c1	i	.
Cc1cc(C)nc(-n2nc(C(C)(C)C)cc2OCC(=O)NC2CCCCC2)n1	.	i
CN(C1CCCC1)S(=O)(=O)c1ccc(C(=O)Nc2sc3c(c2C(N)=O)CCCC3)cc1	i	.
SMILES	AMPAR-TARP mod	GIRK2 act
O=C(c1cc2cc([N+](=O)[O-])ccc2s1)N(CCN1CCOCC1)c1nc2ccc(F)cc2s1	+	.
Cn1c(=O)c2cc(C(=O)NCCCn3ccnc3)sc2n(C)c1=O	+	i
Cc1cc(Nc2ccccc2)nc(N2CCN(C(=O)c3ccc4c(c3)OCO4)CC2)n1	i	.
Cc1ccc(Nc2ccc(NC(=O)c3ccc4c(c3)OCO4)cc2)nn1	i	i
COCCNC(=O)C(=O)NCc1ccco1	i	i
Cc1cc(C)c2nc(N(CCN3CCOCC3)C(=O)c3cc(C)no3)sc2c1	.	i
CSCCC(C)(O)CNS(=O)(=O)c1ccc(Br)s1 (stereo not given)	i	.
CN(Cc1ccccc1)C(=O)CCn1c(=O)[nH]c2ccccc2c1=O	i	i
Cc1cnc2c(c1SCc1ccc(Br)cc1)c(=O)n(C)c(=O)n2C	i	i
CC(C)c1nnc(C2CCN(C(=O)CCSc3ccccc3)CC2)o1	i	i
O=C(Nc1cccnc1)c1ccc(S(=O)(=O)NC2CCCC2)cc1	i	i
COc1cccc(OCC(=O)NCC2(O)CCCC2)c1	i	i
O=C(Nc1ccc2c(c1)CN(C(=O)c1ccco1)CC2)c1cnccn1	+	i
Cc1cc(=O)oc2cc(OCC(=O)c3ccc(Cl)c(Cl)c3)ccc12	i	.
CCc1ccc(Oc2cc(N3CCC(C(=O)NCc4ccccc4F)CC3)ncn2)cc1	+	i
N#Cc1c(NC(=O)c2cc3ccccc3o2)sc2c1CCN(Cc1ccccc1)C2	+	.
Cc1nc2c(ccc3nc(NC(=O)CCCS(=O)(=O)c4ccccc4)sc32)s1	+	i

Assay outcomes from PubChem BioAssay.
